In PubChem BioAssay (NCI) one finds growth data, which are given here for 39 compounds.

Where “and” joins values, the source holds several entries; their conditions need not be identical. Equal entries are not always repeated. The panel holds about 83,000 compounds, 20% with a hit somewhere; the sample as a whole holds those more often.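 Step 1: grow cells in 96-well plates. Step 2: add test compound at a single concentration. Step 3: incubate 48 h. Step 4: record percent growth.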 Unmarked numbers belong to inactive results. Calls of active or inactive are those of the source.

In the first assay the test system is OVCAR-3 ovarian. In words: NCI-60 one-dose screen, 48 h (100 = growth as untreated, 0 = no growth, -100 = all killed). The following applies: 4.75 µM. On the procedure: Growth inhibition of the OVCAR-3 human tumor cell line is measured as a screen for anti-cancer activity. Cells are grown in 96 well plates and exposed to the test compound for 48 hours. Compounds are tested at a single concentration, which is 10^-5 M for most compounds. The reported endpoint is percent growth (GI% or GIPRCNT), where numbers from 0 - 100% represent growth inhibition, and numbers from -100% - 0 represent cell death. For example, a value of 40 represents 60% growth inhibition. A value of 0 means no net growth occurred over the course of the experiment. A value of -40 indicates 40% of cells at the beginning of the experiment died by the end of the experiment. A value of -100 means all cells are dead at the end of the experiment.
NCI-60 Human Tumor Cell Lines Screen was performed using the standard one-dose NCI protocol, which is described in more detail at https://dtp.cancer.gov/discovery_development/nci-60/default.htm.
Compounds with GIPRCNT values below 10 were considered active. Activity score was based on GIPRCNT using the following formula: […]
Score is 0 for GIPRCNT values of 100 or above, 50 for GIPRCNT values of 0, and 100 for GIPRCNT values of -100.
For the compound `CC(=O)OCC1OC([S-])C(OC(C)=O)C(OC(C)=O)C1OC(C)=O.[Au+].c1ccc(CN2[CH-]N(Cc3ccccc3)C(c3ccccc3)=C2c2ccccc2)cc1`, the growth was -44.3% (active).

Staying with this assay, now noted: 10 µM.
For `CC(=O)OCC1OC([S-])C(OC(C)=O)C(OC(C)=O)C1OC(C)=O.[Au+].c1ccc(CN2[CH-]N(Cc3ccccc3)C(c3ccccc3)=C2c2ccccc2)cc1`, the growth is -95.7% (active).

The same assay, now with this note: 10 µM unless noted.
Regarding `C[C@@]12CCCc3coc(c31)C(=O)c1cc3c(cc12)C(=O)C1=C(NCCS1(=O)=O)C3=O`, the growth was -47.2% (active). Regarding `Cc1cc(N(CCCl)CCCl)ccc1/C=N\NC(=O)c1cccnc1`, the growth is 104% and 101%. Still for that read-out and setting: to `C[C@]12CC[C@H]3[C@@H](C[C@@H]4SC(Nc5cccc(F)c5)=N[C@@]45CC(=O)CC[C@]35C)[C@@H]1CCC2=O` belongs -5.24% (active); to `CC1(C)N(Nc2ccccc2)C(=O)C2CCCN21` (stereo not given), 0.57% (active).

In the case of `C[C@]12CCc3nc(-c4ccc(O)c(O)c4)sc3C1=CC[C@@H]1[C@@H]2CC[C@]2(C)C(=O)CC[C@@H]12`, the growth is 87.5%. Same read-out and setting: the result for `c1ccc(CCN2CCCCC2)nc1` reads 111%; that for `O=c1c2ccccc2nc(-c2ccccc2Cl)n1-c1nnc(C(F)(F)F)s1`, 18.7%.

Regarding `O=C(CCCN1CCC2(CC1)C(=O)NCN2c1ccccc1)c1ccc(F)cc1`, the growth was 105% and 107%. Turning to `C/C(=C\c1ccn(-c2ccc(N)cc2F)n1)[C@@H]1C[C@@H]2O[C@]2(C)CCC[C@H](C)[C@H](O)[C@@H](C)C(=O)C(C)(C)[C@@H](O)CC(=O)O1`, the growth is -4.43% (active). The same measure, in the same setting: the result for `CCOC(=O)c1ccccc1C(=O)OCC` reads 107%; that for `Cc1c(C)c(N)c(C)c(C)c1N`, 115%. Turning to `COc1ccc(C(C#N)C(C)=O)cc1` (stereo not given), the growth was 108%. Still for that read-out and setting: the result for `C[C@]12CCc3sc(Nc4ccc(F)cc4)nc3C1=CC[C@@H]1[C@@H]2CC[C@]2(C)C(=O)CC[C@@H]12` reads 24.1%; that for `CCC1(NC(=O)c2cc(F)c(F)c(F)c2F)C(=O)NC(=O)N(C(C)C)C1=O` (stereo not given), 138%. On the same count and under the same terms, the result for `N#Cc1ccc(Cl)cc1` reads 114%; that for `Oc1cc(Cl)ccc1Oc1ccc(Cl)cc1Cl`, 6.75% (active). Same read-out and setting: the result for `O=S(=O)(F)c1cccc(Cl)c1C[P+](c1ccccc1)(c1ccccc1)c1ccccc1` reads 96.5%; that for `O=C(CBr)OCCOC(=O)CBr`, 87.5%; that for `Cc1cc[n+](CCc2ccccc2)cc1`, 104% and 118%. Regarding `CC1=C(C)C(=O)O[C@@H]([C@](C)(O)[C@]2(O)CC[C@@]3(O)[C@@H]4C[C@H]5O[C@]56CC=CC(=O)[C@]6(C)[C@H]4CC[C@]23C)C1`, the growth is -59.6% (active). Same read-out and setting: the result for `Cc1cc(N)ccc1N` reads 102%; that for `Cc1ccc(N2CCN(CCC#N)CC2)cc1`, 106%. As to `CN(C)C(=S)SSC(=S)N(C)C`, the growth was 88.5% and 112%.

In the case of `O=C(O)C(O)c1ccc(Cl)cc1` (stereo not given), the growth is 116% and 104%. On to `CCC(=O)C(CC(C)[N+](C)(C)C)(c1ccccc1)c1ccccc1` (stereo not given), for which the growth was 70.6%. Turning to `COc1ccc(N)cc1N`, the growth is 120%.

`COc1ccc2c(c1)c(-c1nc(-c3cn(C)c4ncccc34)cs1)cn2CCCCN1CCOCC1`: the growth is 50.8%. On the same count and under the same terms, to `CC[C@H](C)[C@H](NC(=O)[C@H]1CCCCN1C)C(=O)N(C)[C@H](C[C@@H](OC(C)=O)c1nc(C(=O)NC23C4C5C2C2C3C4C52C(=O)OC)cs1)C(C)C` (stereo not given in full) belongs -7.47% (active). The same measure, in the same setting: the result for `CC(C)c1cccc(C(C)C)c1O` reads 112% and 101%; that for `CCCCn1c(=O)c(C(=O)NCc2ccccc2Cl)c(O)c2ccccc21`, 78.9%.

On to `CC[C@H](C)[C@H](NC(=O)CN(C)C)C(=O)N(C)[C@H](C[C@@H](OC(C)=O)c1nc(C(=O)NC23C4C5C2C2C3C4C52C(=O)OC)cs1)C(C)C` (stereo not given in full), for which the growth is -34% (active). The same measure, in the same setting: to `Nc1c(Cl)c(Cl)nc(C(=O)O)c1Cl` belongs 107%; to `COc1ccc(CN)cc1OC`, 109% and 107%. Still for that read-out and setting: the result for `CC[C@H](C)[C@H](NC(=O)c1cnccn1)C(=O)N(C)[C@H](C[C@@H](OC(C)=O)c1nc(C(=O)N[C@@H](Cc2ccccc2)C[C@H](C)C(=O)OC)cs1)C(C)C` reads -10.2% (active); that for `CC(=O)OC1CC2(O)C(CCC3(C)C(c4ccc(=O)oc4)CCC32O)C2(C)CCC(OC3OC(CO)C(O)C(O)C3O)C=C12` (stereo not given), -100% (active); that for `Cc1cc2c(cc1-c1ccnc(/C=C/C(=O)O)c1)C(C)(C)CCC2(C)C`, 82.8%. With `CC1=C([Te]c2ccccc2)C(=O)c2ccccc2C1=O`, the growth is -77.5% (active).

In the case of `O=[N+]([O-])c1c(Cl)cc(Cl)c([N+](=O)[O-])c1Cl`, the growth is 78.3%.
